Values joined by “and” are separate entries in the source; they are usually repeats but may differ in a detail not shown here. Identical values can stand only once. Among all 2,000 compounds or so, about 100 (5%) were called active. Cut-off read from the data, not from the text of the source: active = z-score above about 2; inactive = the rest. The list comes from a sample in which actives are over-represented; it also holds similar structures and randomly drawn compounds. Where a structure was tested more than once in an assay, its records may differ in their call.
Assay: supercomplex reporter luminescence per Hoechst cell count – Hoechst nuclei count (AID 1645838);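 note: control cybrid cells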;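 for z-score: higher means more mitochondrial supercomplex formation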
Conditions: Cells, luminescence/Hoechst cell count ratio; for z-score: stronger effect = higher value; for cell count: measured here: cell number, Hoechst nuclei count
[1] = library stock concentration (final well concentration not given) 80 uM
[2] = library stock concentration (final well concentration not given) 400 uM
[3] = library stock concentration (final well concentration not given) 2 mM
[4] = library stock concentration (final well concentration not given) 10 mM
[5] = library stock concentration (final well concentration not given) 46 uM
[6] = library stock concentration (final well concentration not given) 278 uM
[7] = library stock concentration (final well concentration not given) 1.67 mM

## Cn1cc(C=C2C(=O)Nc3cccnc32)c2ccccc21
[1]
  z-score: -0.136 (inactive)
  cell count: 5300
[2]
  z-score: -0.0135 (inactive)
  cell count: 5320
[3]
  z-score: -0.221 (inactive)
  cell count: 5410
[4]
  z-score: -0.519 (inactive)
  cell count: 4520

## Cn1c(SCC(=O)N2CCCC2C(=O)Nc2ccccc2-c2ccccc2)nc2ccccc21 (stereo not drawn)
[1]
  z-score: -0.422 (inactive)
  cell count: 5510
[2]
  z-score: -0.389 (inactive)
  cell count: 5800
[3]
  z-score: -0.142 (inactive)
  cell count: 5780
[4]
  z-score: -0.283 (inactive)
  cell count: 5710

## CC(C)CCOc1ccc(NC(=S)Nc2ccc(OCCC(C)C)cc2)cc1
  z-score: -0.0536 (inactive)
  cell count: 5220

## Cc1nc2ccc(-n3ncc(C(=O)c4cc5ccccc5[nH]4)c3N)cc2[nH]1
[1]
  z-score: -0.114 (inactive)
  cell count: 5810
[2]
  z-score: -0.221 (inactive)
  cell count: 5920
[3]
  z-score: -0.0631 (inactive)
  cell count: 5510
[4]
  z-score: 5.29 (active)
  cell count: 3410

## CCCCC[C@H](O)/C=C/[C@H]1[C@H](O)CC(=O)[C@@H]1C/C=C\CCCC(=O)OCC(O)CO (stereo partly drawn)
  z-score: 0.364 (inactive)
  cell count: 5190

## CCCNC1CCc2nc(N)sc2C1 (stereo not drawn)
[1]
  z-score: -0.399 (inactive)
  cell count: 6960
[2]
  z-score: -0.375 (inactive)
  cell count: 6720
[3]
  z-score: -0.412 (inactive)
  cell count: 6830
[4]
  z-score: -0.168 (inactive)
  cell count: 6380

## CCOc1ccc(S(=O)(=O)N(CC(=O)N=Nc2c(O)[nH]c3ccccc23)c2ccccc2)cc1
Library stock 10 mM
  outcome: inactive; censored for cell count
[1]
  z-score: 0.0734 (inactive)
  cell count: 5190
[2]
  z-score: 0.0751 (inactive)
  cell count: 5160
[3]
  z-score: 0.419 (inactive)
  cell count: 4350

## CC/C=C\C/C=C\C/C=C\C/C=C\CCCCC(=O)OCC
  z-score: -0.596 (inactive)
  cell count: 5380

## Nc1nccc2c1ncn2C1C=C(CO)C(O)C1O (stereo not drawn)
Library stock 10 mM
  outcome: inactive; censored for cell count
[5]
  z-score: -0.246 (inactive)
  cell count: 5790
[6]
  z-score: 0.747 (inactive)
  cell count: 4240
[7]
  z-score: 2.95 (active)
  cell count: 1810

## CCCCCCCCCCCC(=O)NC[C@]1(C)CCC[C@]2(C)c3ccc(C(C)C)cc3CC[C@@H]12
  z-score: 0.0192 (inactive)
  cell count: 4880

## CCCCCCCCCCCCCCCC(=O)OC[C@@H](O)COP(=O)(O)O
  z-score: 0.759 (inactive)
  cell count: 4710

## CC(=O)O[C@@]12C[C@@H](C)[C@@]3(O)[C@@H](C=C(CO)C[C@]4(O)C(=O)C(C)=C[C@@H]34)[C@@H]1C2(C)C
  z-score: 2.36 (active)
  cell count: 5140

## CCCCC[C@H](O)/C=C/[C@H]1C=CC(=O)[C@@H]1CCCCCCC(=O)O
  z-score: 0.664 (inactive)
  cell count: 4830

## Cc1nc(Nc2n[nH]c3c2CN(C(=O)NC(CN(C)C)c2ccccc2)C3(C)C)c2sccc2n1 (stereo not drawn)
Library stock 1.67 mM
  outcome: inactive; censored for cell count
Library stock 10 mM
  outcome: inactive; censored for cell count
[5]
  z-score: 0.353 (inactive)
  cell count: 4470
[6]
  z-score: 1.68 (inactive)
  cell count: 2250

## Cc1cccc(Nc2nc(-c3ccncc3)cs2)c1
  z-score: -0.555 (inactive)
  cell count: 5440

## Oc1ccc(Nc2nc(-c3ccc(Cl)cc3)cs2)cc1
  z-score: -0.695 (inactive)
  cell count: 4930
[1]
  z-score: 0.00338 (inactive)
  cell count: 5690
[2]
  z-score: -0.177 (inactive)
  cell count: 5570
[3]
  z-score: -0.154 (inactive)
  cell count: 5530
[4]
  z-score: 1.99 (active)
  cell count: 2610

## COc1cccc(OC)c1-c1ccc(CC(NC(=O)c2c(Cl)cccc2Cl)C(=O)O)cc1 (stereo not drawn)
[5]
  z-score: -0.0712 (inactive)
  cell count: 5760
[6]
  z-score: -0.126 (inactive)
  cell count: 5740
[7]
  z-score: -0.192 (inactive)
  cell count: 5820
[4]
  z-score: -0.205 (inactive)
  cell count: 5840

## CCCCCCCCCCCCCCCC(=O)OC[C@@H](O)COP(=O)([O-])OCC[N+](C)(C)C
  outcome: inactive; censored for cell count

## COc1cc2ncnc(Nc3ccc(F)c(Cl)c3)c2cc1OCCCN1CCOCC1
[1]
  z-score: 0.183 (inactive)
  cell count: 5740
[2]
  z-score: 0.0655 (inactive)
  cell count: 5370
[3]
  z-score: 0.641 (inactive)
  cell count: 5790
[4]
  z-score: 1.23 (inactive)
  cell count: 4940

## COc1cc2c(Oc3ccc4[nH]c(C)cc4c3F)ncnc2cc1OCCCN1CCCC1
[5]
  z-score: -0.259 (inactive)
  cell count: 4900
[6]
  z-score: -0.207 (inactive)
  cell count: 4920
[7]
  z-score: -0.199 (inactive)
  cell count: 4790
[4]
  z-score: 0.419 (inactive)
  cell count: 3820

## COc1cc(Nc2c(C#N)cnc3cc(OCCCN4CCN(C)CC4)c(OC)cc23)c(Cl)cc1Cl
Library stock 10 mM
  outcome: inactive; censored for cell count
[5]
  z-score: -0.0511 (inactive)
  cell count: 5680
[6]
  z-score: 0.0803 (inactive)
  cell count: 5890
[7]
  z-score: 2.12 (active)
  cell count: 3280

## CC1CN(Cc2ccccc2)CC1c1nc2c(cnn2C2CCOCC2)c(=O)[nH]1 (stereo not drawn)
[1]
  z-score: -0.245 (inactive)
  cell count: 6480
[2]
  z-score: -0.201 (inactive)
  cell count: 6460
[3]
  z-score: -0.281 (inactive)
  cell count: 6500
[4]
  z-score: -0.05 (inactive)
  cell count: 5630

## CCCCCOc1ccccc1C(O)CC#CCCCC(=O)OC (stereo not drawn)
  z-score: -0.738 (inactive)
  cell count: 4890

## COc1cc(C)c(Sc2cnc(NC(=O)c3ccc(CNC(C)C(C)C)cc3)s2)cc1C(=O)N1CCN(C(C)=O)CC1 (stereo not drawn)
Library stock 10 mM
  outcome: inactive; censored for cell count
[1]
  z-score: -0.488 (inactive)
  cell count: 4600
[2]
  z-score: -0.307 (inactive)
  cell count: 4380
[3]
  z-score: 0.194 (inactive)
  cell count: 4120

## CC(CSC(=O)c1ccccc1)C(=O)N1CC(Sc2ccccc2)CC1C(=O)O (stereo not drawn)
[1]
  z-score: -0.846 (inactive)
  cell count: 6770
[2]
  z-score: -0.854 (inactive)
  cell count: 5990
[3]
  z-score: -0.642 (inactive)
  cell count: 6700
[4]
  z-score: -0.914 (inactive)
  cell count: 6110

## CCCCC[C@H](O)/C=C/[C@@H]1[C@@H](C/C=C\CCCC(=O)N(CC)CC)[C@@H](O)C[C@H]1O
  z-score: -1.04 (inactive)
  cell count: 5830

## NC(=O)c1noc(C(CCCC2CCCCC2)CC(=O)NO)n1 (stereo not drawn)
[5]
  z-score: -0.365 (inactive)
  cell count: 6320
[6]
  z-score: -0.421 (inactive)
  cell count: 6380
[7]
  z-score: -0.0342 (inactive)
  cell count: 5390
[4]
  z-score: 2.42 (active)
  cell count: 2560

## C=C1C(=O)O[C@H](CCCCCCCC)[C@H]1C(=O)O
  z-score: -0.4 (inactive)
  cell count: 5960

## CCCCC/C=C\CCCCCCCCCCCCC(=O)O
  z-score: -0.87 (inactive)
  cell count: 5480

## CN(C)CCCCCCOc1ccc(-n2ccnc2)cc1
  z-score: 2.07 (active) and 0.161 (inactive)
  cell count: 4900 and 5850

## COc1ccc(CCCOC(Cn2ccnc2)c2ccc(OC)cc2)cc1 (stereo not drawn)
  z-score: 0.304 (inactive)
  cell count: 4930

## NC(=O)C(c1ccccc1)(c1ccc(F)cc1)c1ccc(F)cc1
[5]
  z-score: -0.117 (inactive)
  cell count: 6820
[6]
  z-score: 0.34 (inactive)
  cell count: 6540
[7]
  z-score: -0.0437 (inactive)
  cell count: 6770
[4]
  z-score: 0.799 (inactive)
  cell count: 6720

## O=C1C(Nc2ccccc2)=CC(=O)c2ncccc21
  z-score: 0.666 (inactive)
  cell count: 3000

## O=C(NNS(=O)(=O)c1ccccc1C(F)(F)F)c1cc2cc(Cl)ccc2o1
[5]
  z-score: -0.12 (inactive)
  cell count: 7080
[6]
  z-score: -0.121 (inactive)
  cell count: 6790
[7]
  z-score: -0.307 (inactive)
  cell count: 7310
[4]
  z-score: -0.0108 (inactive)
  cell count: 6850

## CC=C(C)C(=O)OC1C(C)=C[C@]23C(=O)C(C=C(CO)C(O)[C@]12O)C1C(CC3C)C1(C)C (stereo partly drawn)
[5]
  z-score: 1.37 (inactive)
  cell count: 6280
[6]
  z-score: 1.94 (inactive)
  cell count: 6170
[7]
  z-score: 1.83 (inactive)
  cell count: 6240
[4]
  z-score: 1.83 (inactive)
  cell count: 5670

## CCCCCCCCCCCCCCCC(=O)NC[C@@H](C)O
  z-score: -0.297 (inactive)
  cell count: 5690

## CCCCC/C=C\C=C1\C(=O)CC[C@@H]1C/C=C\CCCC(=O)O
  z-score: -0.163 (inactive)
  cell count: 5580

## COc1ccc(C(=O)O)cc1
[1]
  z-score: -0.451 (inactive)
  cell count: 6090
[2]
  z-score: -0.128 (inactive)
  cell count: 5780
[3]
  z-score: -0.287 (inactive)
  cell count: 5670
[4]
  z-score: -0.368 (inactive)
  cell count: 5840

## COc1ccc(C(=O)C(=O)c2ccc(OC)cc2)cc1
[1]
  z-score: -0.606 (inactive)
  cell count: 5520
[2]
  z-score: -0.661 (inactive)
  cell count: 5760
[3]
  z-score: -0.561 (inactive)
  cell count: 5480
[4]
  z-score: -0.758 (inactive)
  cell count: 5880

## COc1ccc(C(=O)CC2(O)C(=O)Nc3c(Cl)ccc(Cl)c32)cc1 (stereo not drawn)
Library stock 10 mM
  outcome: inactive; censored for cell count
[5]
  z-score: -0.53 (inactive)
  cell count: 7260
[6]
  z-score: 0.329 (inactive)
  cell count: 5870
[7]
  z-score: 3.41 (active)
  cell count: 2920

## CCCCCCCCCCCCC(O)C(=O)O (stereo not drawn)
  z-score: -0.554 (inactive)
  cell count: 5820

## CCCCC[C@@H](O)/C=C/[C@@H]1[C@@H](C/C=C\CCCC(=O)O)[C@@H](O)C[C@H]1O
  z-score: -0.443 (inactive)
  cell count: 5100

## CCCCC[C@H](O)CC[C@H]1[C@H](O)CC(=O)[C@@H]1CCCCCCC(=O)O
  z-score: 0.391 (inactive)
  cell count: 5410

## CCCCC[C@H](O)/C=C/[C@H]1C(=O)C=C[C@@H]1C/C=C\CCCC(=O)O
  z-score: -0.0566 (inactive)
  cell count: 4900

## NCCCCN(Cc1nc2ccccc2[nH]1)C1CCCc2cccnc21 (stereo not drawn)
[1]
  z-score: -0.0283 (inactive)
  cell count: 5890
[2]
  z-score: 0.157 (inactive)
  cell count: 5860
[3]
  z-score: 0.36 (inactive)
  cell count: 5630
[4]
  z-score: 2.01 (active)
  cell count: 3290

## CCCCC[C@@](C)(O)/C=C/[C@@H]1[C@@H](C/C=C\CCCC(=O)OC)[C@@H](O)C[C@H]1O
  z-score: -0.104 (inactive)
  cell count: 5030

## CCCCC[C@H](O)/C=C/[C@@H]1c2cc(CCCCC(=O)O)n(-c3ccccc3)c2C[C@H]1O
  z-score: -1.31 (inactive)
  cell count: 6120

## COc1cc2nccc(Oc3ccc(NC(=O)Nc4cc(C)on4)c(Cl)c3)c2cc1OC
Library stock 10 mM
  outcome: inactive; censored for cell count
[1]
  z-score: -0.536 (inactive) and -0.288 (inactive)
  cell count: 4520 and 5260
[2]
  z-score: -0.724 (inactive) and -0.129 (inactive)
  cell count: 4890 and 4760
[3]
  z-score: -1.01 (inactive) and -0.967 (inactive)
  cell count: 4710 and 4870
[4]
  z-score: 5.93 (active)
  cell count: 1710

## COc1cc(OC)c(NC(=O)Nc2cc(C)on2)cc1Cl
[1]
  z-score: -0.669 (inactive)
  cell count: 6520
[2]
  z-score: -0.368 (inactive)
  cell count: 5740
[3]
  z-score: -0.584 (inactive)
  cell count: 6660
[4]
  z-score: -0.574 (inactive)
  cell count: 5990
